# Results from PubChem BioAssay AID504545 (Broad Institute, 2011).
# Potency and affinity values are given separately. Inconclusive results are not listed. Unmarked numbers belong to inactive results. No rule for the calls is given here.
# Molecular target: Cyclin-dependent kinase 5 activator 1 (Homo sapiens) + Cyclin-dependent kinase 5 (Homo sapiens) (UniProt Q15078+Q00535)
# Experiment: blockade of human CDK5 activity – biochemical, cherry-picked samples, set 2, dose response (AID 504545)
# Conditions: CDK5/p35 kinase activity, biochemical plate reader; series mostly up to 30 µM; activity change, negative = inhibition: at the top concentration
# Cyclin-dependent kinase 5 activator 1 (Homo sapiens) + Cyclin-dependent kinase 5 (Homo sapiens), sequence (Q00535 whole entry, looked up): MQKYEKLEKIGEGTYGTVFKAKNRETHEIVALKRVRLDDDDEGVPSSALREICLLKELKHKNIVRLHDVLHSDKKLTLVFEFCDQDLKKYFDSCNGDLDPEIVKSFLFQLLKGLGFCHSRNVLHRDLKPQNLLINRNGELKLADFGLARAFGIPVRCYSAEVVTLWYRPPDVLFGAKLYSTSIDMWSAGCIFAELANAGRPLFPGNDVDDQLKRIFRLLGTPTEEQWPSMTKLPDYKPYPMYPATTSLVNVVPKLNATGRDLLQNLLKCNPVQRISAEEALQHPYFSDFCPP
# Cyclin-dependent kinase 5 activator 1 (Homo sapiens) + Cyclin-dependent kinase 5 (Homo sapiens), sequence (Q15078 whole entry, looked up): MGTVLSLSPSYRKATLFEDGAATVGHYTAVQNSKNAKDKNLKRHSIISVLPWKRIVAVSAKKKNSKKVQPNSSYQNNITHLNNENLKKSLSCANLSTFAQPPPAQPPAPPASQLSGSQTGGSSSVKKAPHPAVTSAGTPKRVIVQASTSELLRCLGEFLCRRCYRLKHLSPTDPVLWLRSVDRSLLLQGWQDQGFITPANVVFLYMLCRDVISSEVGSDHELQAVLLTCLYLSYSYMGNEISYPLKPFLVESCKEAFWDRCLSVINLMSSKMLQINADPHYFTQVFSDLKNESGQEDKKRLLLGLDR
row,SMILES,"activity change, negative = inhibition"
1,COc1ccc(Nc2nc(N)c(C(=O)c3ccc(F)cc3)s2)cc1,-13.6%
2,O=C(O)c1ccc(N/N=C/c2ccc(C(F)(F)F)cc2)cc1,-7.66%
3,O=C(O)c1ccc(/C=N/Nc2ncc(C(F)(F)F)cc2Cl)cc1,-5.86%
4,O=C(c1ccc2c(c1)OCCO2)N1CCN(c2ccccn2)CC1,18.1%
5,COc1ccc2nc(C(F)(F)C(F)(F)F)c(C#N)c(N)c2c1,2.9%
6,CCN1C(=O)/C(=C2/Sc3ccc(OC)cc3N2C)SC1=Nc1cccc(O)c1,13%
7,Cc1nc(Nc2ccccc2)sc1C(=O)c1ccccc1,-4.27%
8,COc1ccc(C(=O)c2sc(Nc3ccccc3F)nc2N)cc1,-8.79%
9,COc1cc(OC)c(C(=O)N2CCN(c3ccccn3)CC2)cc1OC,4.37%
10,O=C(NNC(=O)c1cccs1)c1ccccc1,-8.86%
11,O=C(NNC(=O)c1ccco1)c1ccccc1,1.86%
12,CN(C)N1C(N)=C(C#N)C(c2cccs2)C2=C1CCCC2=O (stereo not drawn),-19.4%
13,CC(C)[C@H](CO)N(Cc1cccc(F)c1)c1nc(Nc2cccc(Cl)c2)c2ncn(C(C)C)c2n1,-8.3%
14,CC(C)C[C@H](CO)Nc1nc(N(C)c2cccc(Cl)c2)c2ncn(C(C)C)c2n1,15.1%
15,Nc1ncnc2c1ncn2C1OC(CO)C(O)C1O (stereo not drawn),-1.99%
16,CC(C)n1cnc2c(N(C)c3cccc(Cl)c3)nc(N(CCO)CCO)nc21,3.33%
17,CC(C)(C)c1ccc(C(=O)O/N=C(\N)c2ccccn2)cc1,11.4%
18,COc1ccc(C(=O)N2CCN(c3ccccn3)CC2)cc1,7.99%
19,COc1ccccc1C(=O)N1CCN(c2ccccn2)CC1,-5.86%
20,COc1cccc(C(=O)N2CCN(c3ccccn3)CC2)c1,11.5%
21,COc1cc(OC)cc(C(=O)NNC(=O)c2ccccn2)c1,6.58%
22,Clc1cncc(Cl)c1N/N=C/c1ccccc1,8.75%
23,C=CC(=O)Nc1ccc(Nc2ccnc(Nc3ccc(N4CCN(C)CC4)cc3)n2)cc1,14.6%
24,COc1ccc2ccc3ccc(OC)c(OC(C)=O)c3c2c1,-3.35%
25,COc1ccc(Nc2nccc(-c3ccc([N+](=O)[O-])cc3)n2)cc1,-9.28%
26,O=[N+]([O-])c1ccc2c(c1)/C(=N\O)c1ccccc1-2,-11.8%
27,COc1cc(OC)cc(C(=O)N2CCN(c3ccccn3)CC2)c1,1.08%
28,CC(C)(C)N=Cc1c(O)ccc2oc3c(c12)CCCC3,-1.17%
